Data as given in PubChem BioAssay.
Records with an inconclusive call do not appear. Calls of active or inactive are those of the source. Unless noted, cut-off not given; nearly all actives show AC50 up to about 26 µM.

Assay: growth inhibition of DIPG glioma cells, dose response, cell-based, SU-DIPG-XIII, MIPE5.0, CellTiter-Glo, qHTS (AID 1347064; cut-off not given, nearly all actives have AC50 up to about 23 µM;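 on AC50: cells exposed to compound for 48 hours before the viability read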)
Settings: SU-DIPG-XIII viability, CellTiter-Glo ATP luminescence

Compound | outcome | AC50
O=C(Nc1cnccc1Cl)N1CCN(Cc2ccc3c(c2)OC(F)(F)O3)CC1 | inactive | –
C#Cc1cccc(Nc2ncnc3cc4c(cc23)OCCOCCOCCO4)c1 | inactive | –
COc1ccc2nc3n[nH]c(C)c3c(NCCOCCO)c2c1 | inactive | –
Nc1ncnc2c1c(COc1cccc(Cl)c1)nn2C1CCOCC1 | inactive | –
Cc1ccc(NS(=O)(=O)c2ccc3c(c2)C2C=CCC2C(c2ccc(C(=O)O)cc2)N3)cc1C (stereo not given) | inactive | –
CSC[C@H]1CN(Cc2c[nH]c3c(N)ncnc23)C[C@@H]1O | inactive | –
Cc1nn(C)c2c1C(c1ccc(C(F)(F)F)cc1)C(C#N)=C(N)O2 (stereo not given) | inactive | –
O=c1[nH]c([C@@H]2CCCN2)nc2c1oc1ccc(Cl)cc12 | – | 20.9 µM (active)
OCCOc1ccc(/C(=C(/CCCl)c2ccccc2)c2ccccc2)cc1 | inactive | –
CN1CCN(c2nc(C3=C(c4c[nH]c5ccccc45)C(=O)NC3=O)c3ccccc3n2)CC1 | inactive | –
CCc1cc(Nc2nccc(-c3c(-c4ccc(OC)c(C(=O)Nc5c(F)cccc5F)c4)nc4ccccn34)n2)c(OC)cc1N1CCC(N2CCN(S(C)(=O)=O)CC2)CC1 | – | 5.25 µM (active)
C[C@@H](Nc1ncnc2[nH]c(-c3ccc(O)cc3)cc12)c1ccccc1 | inactive | –
Nc1nc(-c2nn(Cc3ccccc3F)c3ncccc23)ncc1C1CC1 | – | 11.8 µM (active)
COc1cc2ncnc(Nc3cccc(Cl)c3F)c2cc1OC(=O)N1CCN(C)C[C@H]1C | inactive | –
Cc1cc(C)c2c(c1)[C@@H](N(Cc1cc(C(F)(F)F)cc(C(F)(F)F)c1)c1nnn(C)n1)CCCN2CC1CCC(C(=O)O)CC1 (stereo not given in full) | – | 20.9 µM (active)
FC(F)(F)c1ccc(CNc2ccc(Cc3c[nH]c4ncc(Cl)cc34)cn2)cn1 | inactive | –

Assay: viability loss in pontine glioma line – cell-based, SU-DIPG-XXV, MIPE5.0, CellTiter-Glo, qHTS, dose response (AID 1347065);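 further: cells exposed to compound for 48 hours before ATP readout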
Settings: CellTiter-Glo ATP luminescence

Compound | AC50
C[C@@H](Nc1cc(F)cc(F)c1)c1cc(C(=O)N(C)C)cc2c(=O)cc(N3CCOCC3)oc12 | 9.34 µM (active)
COC(=O)/C=C/C(=O)N(O)CCCCNCc1ccc(COC(=O)Nc2cccc3ccccc23)cc1 | 20.9 µM (active)
Cc1nn(Cc2ccccc2Cl)c(C)c1CN(C)CC(O)COc1ccc(Cl)cc1 (stereo not given) | 20.9 µM (active)
CN(C)CCNC(=O)NC[C@H]1CC[C@@H]2[C@H](O1)c1cc(C(F)(F)F)ccc1N[C@H]2c1ccccc1 | 0.186 µM (active)
CC(C)[C@@H](CS(=O)(=O)C(C)C)N1C(=O)[C@@](C)(CC(=O)O)C[C@H](c2cccc(Cl)c2)[C@H]1c1ccc(Cl)cc1 | 18.6 µM (active)
CC1(C)CC[C@]2(C(=O)O)CC[C@]3(C)C(=CC[C@@H]4[C@@]5(C)C[C@@H](O)[C@H](O)C(C)(C)[C@@H]5CC[C@]43C)[C@@H]2C1 | 20.9 µM (active)
NCCCC[C@H](NC(=O)[C@@H](NC(=O)[C@H](Cc1c[nH]c2ccccc12)NC(=O)[C@H](CCCCN)NC(=O)[C@H](CCCCN)NC(=O)[C@H](Cc1c[nH]c2ccccc12)NC(=O)[C@H](Cc1c[nH]c2ccccc12)NC(=O)[C@H](CCCCN)NC(=O)[C@@H](N)CCCCN)C(c1ccccc1)c1ccccc1)C(N)=O | 20.9 µM (active)
Cc1cc(/C=c2/sc3nc4ccccc4n3c2=O)c(C)n1-c1ccccc1 | 20.9 µM (active)
CN(C)CCOc1cc(-c2cn[nH]c2)ccc1NC(=O)C1COc2ccccc2O1 (stereo not given) | 7.42 µM (active)
CCc1cc(/C(C)=N/OCc2ccc(C3CCCCC3)c(C(F)(F)F)c2)ccc1CN1CC(C(=O)O)C1 | 18.6 µM (active)
Cc1ccc(C(=O)Nc2ccc(Oc3cc4cnn(C)c4cc3-c3cn[nH]c3)c(F)c2)c(=O)n1-c1ccc(F)cc1 | 4.68 µM (active)
Cn1cc(-c2cc(Oc3cc(F)c(NC(=O)C4(C(=O)Nc5ccccc5)CC4)cc3F)ccn2)cn1 | 16.6 µM (active)
Nc1nc(OC(c2ccc(-c3cccc(F)c3)cc2)C(F)(F)F)cc(-c2ccc(C[C@@H](N)C(=O)O)cc2)n1 (stereo not given in full) | 23.5 µM (active)
C[C@@H]1C[C@H](N)C[C@H](c2ccncc2NC(=O)c2ccc(F)c(-c3c(F)cccc3F)n2)C1 | 9.34 µM (active)
CN1CCC(COc2cnc(-c3cccc(Cn4nc(-c5cccc(C#N)c5)ccc4=O)c3)nc2)CC1 | 26.3 µM (active)
CCNC1(C(N)=O)CCN(c2ncnc3c2nc(-c2ccccc2Cl)n3-c2ccc(Cl)cc2)CC1 | 11.8 µM (active)
N#Cc1ccc(Cn2cncc2CN2CCN(c3cccc(Cl)c3)C(=O)C2)cc1 | 9.34 µM (active)
O=C1CSC(=O)N1C(CCc1ccncc1)COc1ccc(-c2cccc([N+](=O)[O-])c2)cc1 (stereo not given) | 18.6 µM (active)
NC(=O)c1cnc2[nH]ccc2c1NC1C2CC3C[C@H]1CC(O)(C3)C2 (stereo not given in full) | 9.34 µM (active)
O=C(NCCCNc1nc(Nc2cccc(CN3CCOCC3)c2)ncc1C1CC1)C1CCC1 | 7.42 µM (active)
CNc1nc(Nc2cnn([C@H]3CCN(C4COC4)C[C@@H]3F)c2Cl)ncc1C(F)(F)F | 20.9 µM (active)
O=c1c(-n2ccnn2)c[nH]n1-c1cc(N2CCOCC2)ncn1 | 20.9 µM (active)
O=C(c1c(F)ccc(NS(=O)(=O)N2CC[C@@H](F)C2)c1F)c1c[nH]c2ncc(-c3cnc(C4CC4)nc3)cc12 | 10.5 µM (active)
CC1=C2C[C@H]3[C@@H](CC[C@@H]4C[C@H](NS(C)(=O)=O)CC[C@@]43C)[C@@H]2CC[C@@]2(C1)O[C@@H]1C[C@H](C)CN[C@H]1[C@H]2C | 20.9 µM (active)
